From ChEMBL document CHEMBL3988442, “University of Dundee, Small-Polar-MMV Screening Library” (2021)

Assays:
[1] = target: T1, Aspartate--tRNA(Asp/Asn) ligase (Mycobacterium tuberculosis (strain ATCC 25618 / H37Rv)) (UniProt P9WFW3); experiment: Assay for Asp RNA synthetase-1 from Mycobacterium tuberculosis; type: functional; set-up: scale not given: direction of the effect not stated beside the values; settings: 30 µM; also: in the data most compounds retested in dose-response had high values
T1 sequence (whole entry): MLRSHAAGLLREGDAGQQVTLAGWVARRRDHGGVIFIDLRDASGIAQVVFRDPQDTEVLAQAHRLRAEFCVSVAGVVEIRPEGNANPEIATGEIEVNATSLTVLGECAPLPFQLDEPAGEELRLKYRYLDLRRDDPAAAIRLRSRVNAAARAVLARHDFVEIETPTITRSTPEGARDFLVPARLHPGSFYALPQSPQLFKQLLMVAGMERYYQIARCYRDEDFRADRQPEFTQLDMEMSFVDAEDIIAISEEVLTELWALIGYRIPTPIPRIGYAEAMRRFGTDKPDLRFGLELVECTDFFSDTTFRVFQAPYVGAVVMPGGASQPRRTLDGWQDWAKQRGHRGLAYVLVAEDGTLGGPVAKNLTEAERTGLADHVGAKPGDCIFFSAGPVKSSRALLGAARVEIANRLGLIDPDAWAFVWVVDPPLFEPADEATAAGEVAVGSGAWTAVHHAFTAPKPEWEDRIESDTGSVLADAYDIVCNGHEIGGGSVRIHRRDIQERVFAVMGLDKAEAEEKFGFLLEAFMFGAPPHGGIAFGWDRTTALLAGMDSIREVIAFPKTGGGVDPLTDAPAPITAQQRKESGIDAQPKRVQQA

[2] = target: Shiga toxin 2 (Escherichia coli O157:H7) (UniProt P09385+P09386); experiment: E. coli 0.157:H7 Shiga Toxin SOP - stx2 screening assay; type: functional; set-up: scale not given: direction of the effect not stated beside the values; settings: 30 µM

Row | SMILES | Percent Effect [1] [%] | Percent Effect [2] [%]
1 | Cc1ccc(CNCCOc2ccc(S(C)(=O)=O)cc2)cc1 | 1.28 | -76.7
2 | Cn1ncc2c(=O)[nH]c(N3CCN(C(=O)c4ccsc4)CC3)nc21 | 1.3 | 13.3
3 | CSc1nccn1-c1cccc(C(=O)NCc2nnc(C)n2C)c1 | 4.52 | 19.7
4 | CCOc1nnc(CN2CCC(N(C)Cc3noc(C)n3)C2)s1 (stereo unspecified) | 5.37 | 24.4
5 | Cc1cncc(C2CCCN(C(=O)c3c[nH]c(=O)[nH]c3=O)C2)n1 (stereo unspecified) | 3.87 | 26.6
6 | Cc1nc(-c2ccccc2)n(CC(=O)NCC(C)C)n1 | -3.61 | 22
7 | CCCc1nnsc1C(=O)NCC1CCN(c2ccccn2)CC1 | -7.59 | -0.668
8 | CC(C)CC(=O)N1CC[C@@H]2[C@H](CC1)N(S(C)(=O)=O)CCS2(=O)=O | -2.04 | -14.8
9 | Cc1nc(-c2ccsc2)ccc1C(=O)NCCC1CCCO1 (stereo unspecified) | 0.767 | -18.3
10 | CC(C)(C)c1n[nH]c(C2CN(C(=O)c3csnn3)CCO2)n1 (stereo unspecified) | -2.01 | 5.88
11 | Fc1ccc(CN2CCCC2Cn2cccn2)c2ncccc12 (stereo unspecified) | -2.13 | -3.45
12 | O=C(O)C1(Cc2ccccc2Cl)CCN(c2ncccc2F)CC1 | 2.22 | -10.7
13 | COc1cccc(CN(C)Cc2ccc(C#N)cc2)c1OC | -1.31 | 9.74
14 | NC(=O)C1CCN(C(=O)NCc2ccccc2Cn2cncn2)CC1 | 2.04 | 1.76
15 | CCc1nc(C)c(C(=O)NCCN2CCN(C(C)=O)CC2)s1 | 0.0694 | -21.7
16 | Cc1ccc2nc(C3CCN(CCO)CC3)nn2c1 | 2.18 | -3.64
17 | Cc1ncsc1CN1CC[C@H]2OCC[C@@]2(C(=O)NC(C)C)C1 | 2.43 | -7.46
18 | COc1cc(CNC2CCCc3c2cnn3C)cc(OC)c1 (stereo unspecified) | -0.657 | 18.7
19 | O=C(c1ccc(O)cc1)N1CCN(C(=O)c2ccc3c(c2)COC3)CC1 | -1.8 | -20
20 | Cc1cc(CN2CCN(CC(O)c3ccccc3)CC2)no1 (stereo unspecified) | -5.08 | 3.56
21 | COc1ccc(C2CCCN2C(=O)c2cc3c([nH]c2=O)CCC3)cc1 (stereo unspecified) | 3.11 | -10
22 | Cc1ncnc2c1CCN(Cc1cccs1)CC2 | 9.2 | -21.2
23 | Cc1ccc(-c2nc(CCNC(=O)CCN3CCOC3=O)co2)cc1 | -1.93 | -45.5
